Laboratory results reported in PubChem BioAssay (NCI).
The panel holds about 83,000 compounds, 20% with a hit somewhere; the sample as a whole holds those more often.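 Treatment: one concentration, 48 hours, 96-well format. Scoring: percent growth, with anything below 10 considered active.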 The source made the active and inactive calls.

Test system: HL-60(TB) leukemia
Experiment: NCI-60 one-dose screen, 48 h (100 = growth as untreated, 0 = no growth, -100 = all killed)
Details: 10 µM unless noted

Compound | growth
C[C@@H]1C(=O)N(C[C@H](Cc2ccccc2)N(Cc2ccccc2)Cc2ccccc2)[C@]1(Cc1ccccc1)C(=O)OC(C)(C)C | 62.9% (inactive)
C/C=C/c1cc2c(c(=O)o1)C(=O)[C@@H](O)[C@H](C)O2 | -22% (active)
Cc1cc(C)c2c(c1)N(C)c1ncnc(-n3c(C)nc4cc(C)ccc43)c1CC2C (stereo not given) | 1.64% (active)
CCOC(=O)CC(=O)c1c(C)cc(C)cc1C | 90.8% (inactive)
O=P(OCCCl)(OCCCl)C(O)c1ccccc1Cl (stereo not given) | 96.2% (inactive)
NC1=Nc2cc(OCCCN3Cc4ccccc4C3)c(OCC3CC3)cc2C12CCCC2 | 62.5% (inactive)
COc1cccc(-c2nc3sccn3c2-c2ccnc(NCCCNS(=O)(=O)c3ccc(F)cc3)n2)c1 | 12.1% (inactive)
CCOC1Oc2ccccc2C(=O)/C1=N/c1nccs1 (stereo not given) | 106% (inactive)
COc1ccc(/C=C2\SC(=S)N(CCCN3CCOCC3)C2=O)c(OC)c1 | 83.1% (inactive)
CCCn1c(N)c(C(N)=O)sc1=S | 94.9% (inactive)
ONc1nc(NO)c2[nH]cnc2n1 | 15.1% (inactive)
CC[C@@H](c1ccc2cc(OC)ccc2c1)C(C)(C)C(=O)F | 104% (inactive)
O=C(Nc1ccccc1O)c1ccc(CNC(=O)c2ccsc2Nc2ccnc(C(F)(F)F)c2)cc1 | 7.44% (active)
Cn1c2ccccc2c2c3c(c4c5ccccc5n(C)c4c21)C(=O)OC3 | 98.5% (inactive)
COc1cccc(OC)c1Oc1c(-c2nc3ccccc3s2)c(C)nn1-c1ccccc1 | 81.8% (inactive)
